Results on 57 sequences are retold here after the supplement of paper PMC11417369.

Whole data set: some 25,000 sequences, median “ln(normalized median fluorescence intensity)” near 6.7, cut for the highest 2% near 10. What follows is part of a selection rich in the highest values, with near analogues and random picks from the rest.

The experiment deals with PfHDP1 homeodomain (GST-tagged). The experiment is described as follows: gcPBM binding intensity (ln(normalized median fluorescence intensity)); higher = stronger DNA binding. The procedure, abridged: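 GST-fused DNA-binding domains of P. falciparum, expressed in E. coli, were applied at about 25 μg on average for 1 h to an Agilent 4 × 180k array of primer-extended double-stranded 36-bp intergenic genomic probes and negative controls. Binding intensity is the highest Masliner-normalised natural-log median intensity across replicate spots of either probe orientation, measured with Alexa488 anti-GST antibody and a 488 nm scan.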
As for “TATTTATTTAATTACACACGAACATATAACCATTTC [CACACA_site211]”, the “gcPBM binding intensity (ln)” value stood at 6.81. For CAGTTGTTAATTTGTGTGCACCAAATATTATACATA the value was 10.5; for “ACAACAAAAATAAGCACACACAAATATACATACATA [CACACA_site7664]”, 6.55. For “TTTTTTTTTTTTTTTGCACACACATTGAATTATTAT [CACACA_site198]” the value was 9.13. For “ATATATGCATATTATACACACATATGTATATACATT [CACACA_site965]” the value was 7.81. For the sequence “CATACATATATTATTGCACACATATAAAATACCCCC [CACACA_site9292]”, the “gcPBM binding intensity (ln)” value is 10.4.

On to “TTTGAATATTCATATGCACACAAATTAATATACATA [CACACA_site8040]”, for which the “gcPBM binding intensity (ln)” value stood at 9.99.

For the sequence “ATATAATTTATGTGCACACACTCCTATTTTTAGCTT [CACACA_site50]”, the “gcPBM binding intensity (ln)” value was found to be 11.3. For “TCCTTTTTTTTTTATGCACACACAATTATACATTCC [CACACA_site9287]” the value was 10.5; for “TTTTTGATGAAATATTATTTTCCTGACTTGGATTAA [CACACA_negctrl_site148]”, 6.27. For “GTATAAAAATTTAGGAGTACAATATATTTATAATAT [XGTACX_site2127]” the value was 6.5. For “ATATTTCATTAATGAACACACAAAGAGGTATATAAA [CACACA_site1519]” the value was 6.86; for “AAATCAAACTTTGGTGTGCACAAATATATACATATA [GTGCAC_site9986]”, 11. “TCGTCTCAATAATTATAATAAAAAAATTCCTAAGTC [CACACA_negctrl_site338]”: the “gcPBM binding intensity (ln)” value was 6.28. In the case of “AAGTATGTATCACAAAGTACTTAAGCATATATTTAA [XGTACX_site4121]”, the “gcPBM binding intensity (ln)” value turned out to be 6.57. With “AGTGGGATTTTTAATTGTACATAAATAATATCATAA [XGTACX_site4163]”, the “gcPBM binding intensity (ln)” value was found to be 6.56. For “ATATATATTTAAAAAAGTACAGAAGAAAATAACCCA [XGTACX_site642]” the value was 7.19. For “AAATGTATACACATGGTGCGTAATATATTATATATA [GTGCAC_site9877]” the value was 7.85; for “ATTTTAAATGTTATGCGTACATATTAATCCTACTTA [XGTACX_site1344]”, 6.69.

As for “TATGTGCATATAAACTCACACATTGTATATTACATG [CACACA_site6106]”, the “gcPBM binding intensity (ln)” value came out at 10.9. Consider “GTTGAAAAAAAAAATGCACACGCATACATATAATAT [CACACA_site8117]”, for which the “gcPBM binding intensity (ln)” value amounted to 9.09. For “ATGATAATTATTAAGGGTACATAAAAATATATCTAT [XGTACX_site8969]” the value was 6.36. For “TAATTATGCGGACACACACACACACCCAACTAAAAA [CACACA_site5427]” the value was 6.81. For “TGATATTTAAATTTTGCACACGCATATGAAATTAGG [CACACA_site1034]” the value was 10.1. For the sequence “GGAAAAAATATATGCACACCCCCCAAAAAAAAAAAA [CACACA_site2222]”, the “gcPBM binding intensity (ln)” value was 9.67.

With “ATAATATATTATTATAGTACTTTATTTTATTTTATG [XGTACX_site2387]”, the “gcPBM binding intensity (ln)” value came out at 6.65. For “ACATTGCACCCGTGCACACATAGAAAAATAATTCTT [CACACA_site409]” the value was 10.3. For “TGTGTTTATACGTTTTGTACATATTTTTATTTTGTA [XGTACX_site6425]” the value was 6.74; for “CTTTTTTTTTTTTTTGCACACACATATATAAATATA [CACACA_site3950]”, 10.6; for “ATGGACTTTTATAGTTGTACATACTATGAGAACTTT [XGTACX_site2800]”, 7.08. For “AAAAGTACAATATATATGTATGTGTATAGAATGGTT [TGCATGCA_negctrl_site76]” the value was 7.28; for “TATATATATATATATGCATGTACATATATTTGTTAT [TGCATGCA_site379]”, 9.2; for “TATATATAATATTATACACACATATCTGCATAATAT [CACACA_site4202]”, 7.05. With ATATATCATATTATAGTGCATTTATAATAATATTAT, the “gcPBM binding intensity (ln)” value was determined as 8.51. For “TTCCTTTAACCCTGCACACATACATACATTTATATG [CACACA_site3953]” the value was 8.51; for TTTGTTCTTTTTGAAGTGCACTGAAATATAACAAAA, 10.9. For “TATATATATATATATATTTTAAATGATATAAATGGT [TGCATGCA_negctrl_site152]” the value was 9.23; for “TGTATAATATTTGGTGCACACAAATTAACAACTGTT [CACACA_site9245]”, 10.6; for “ATGTATGTATAATATACACACTCACAAGCATTCAAA [CACACA_site4306]”, 6.75. Turning to “TCTAATTATCACATTGCACACACATTTCCTTTTACA [CACACA_site9140]”, the “gcPBM binding intensity (ln)” value amounted to 9.66. For “AACGTTCAATTTAAATGTACAAATGTATTTAAATAT [XGTACX_site315]” the value was 6.38; for “CGAAATAAATCTTATGCACACAAATAATTAATTAAA [CACACA_site8491]”, 10.5. Consider “AATATTTATGGGTGCACACAAACATACAGATATATA [CACACA_site5810]”, for which the “gcPBM binding intensity (ln)” value worked out at 10.3. Turning to “AAAAATAGTCTTCTTGCACTTTTTAATTTATTTTAA [CACACA_negctrl_site1322]”, the “gcPBM binding intensity (ln)” value was found to be 6.76. For “ATATATTTGATAAGAGTGCACAAATACATACATACA [GTGCAC_site9704]” the value was 9.65; for “TGTAAATTATAACGTGCACACATATTTAAAATGAAA [CACACA_site8915]”, 9.88; for “ATGTCTACAGTTTTTGCACACATATAAATAAAAAAA [CACACA_site3600]”, 10.3. For “AGCATTTTTCATTTTGCACACATGTTTTATGGGTAT [CACACA_site5839]” the value was 10.5; for “TATAACAAGTTATAAAGTACAAATGTTGAATTTTAT [XGTACX_site4673]”, 6.07; for “AAAAAAATAAGGTGCACACAAAAAAAAAAAAAAAAA [CACACA_site812]”, 9.95. For “AATATATCATTATATAAACACACAATATGTTTTTTA [CACACA_site9260]” the value was 6.22. With “TATAAACATTAAAGGTGTACAATTTAATTTCAATTT [XGTACX_site2944]”, the “gcPBM binding intensity (ln)” value came to 6.28.

Turning to “TTCTTTTTTTTTAAAACAAACAAACAAACAAACAAA [CACACA_negctrl_site832]”, the “gcPBM binding intensity (ln)” value was determined as 6.6. For “AGTAGTCTGGAGAAGAGTACACAGTATCTGGTAACA [XGTACX_site2032]” the value was 6.02. For “TCTATTATCCTTTGCACACAAAATAAATGAAAAAAT [CACACA_site3029]” the value was 9.75; for “AATGTTAAACTATGATGTACGGTTAAAAATATAATT [XGTACX_site893]”, 6.43. For “TAAGGGATATGTATATGTACATACAAATATATATAA [XGTACX_site2892]” the value was 6.63.
